# In the supplement of paper PMC12339681:
# Counter-ions that a name gives are not always drawn.
# System: PBMC-derived induced microglia-like cells (piMGLC)
# Assay: synaptosome phagocytic index relative to DMSO control (fraction of DMSO); higher = more phagocytosis
# Conditions: concentration: 10 uM (2 uM for compounds listed in Table S2); pretreatment time: 24 h; assay time: 3 h
# Description: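 PBMC-derived induced microglia-like cells (piMGLCs) in 96-well plates were pretreated for 24 h with CNS-penetrant library compounds (MedChemExpress HY-L028), mostly at 10 uM; Table S2 lists 9 compounds at 2 uM. pHrodo-Red-labelled human iPSC-neuron synaptosomes (3 ug/well) were then added for 3 h, and cells were fixed and imaged by confocal microscopy. Phagocytic index (synaptosome area / cell count, CellProfiler) is a mean over 3 replicate wells on different plates, normalized to the DMSO control. Compounds leaving <10% of DMSO cell count were marked toxic and given no value.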
row,SMILES,synaptosome phagocytic index
1,CC(=O)N[C@@H](CS)C(=O)O [Acetylcysteine],0.86
2,CNC(=O)c1cc(Oc2ccc3nc(N[C@@H]4CCCC[C@H]4O)sc3c2)ccn1,1.21
3,Cc1cc2c(s1)Nc1ccccc1N=C2N1CCN(C)CC1 [Olanzapine],0.345
4,COc1cc2/c(=N/c3ccc(Br)cc3F)nc[nH]c2cc1OCC1CCN(C)CC1 [Vandetanib],0.248
5,Cn1nnc2c(C(N)=O)ncn2c1=O [Temozolomide],0.824
6,COc1cn(-c2ccc(-n3cccn3)cc2F)nc(-c2ccnn2-c2ccccc2)c1=O [Balipodect],0.835
7,O=C(c1ccccc1)c1ccc2n1CCC2C(=O)O (stereo not given) [Ketorolac_(tromethamine_salt)],0.874
8,CCC(CC)O[C@@H]1C=C(C(=O)O)C[C@H](N)[C@H]1NC(C)=O [Oseltamivir_acid],0.782
9,CC1(C)S[C@@H]2[C@H](NC(=O)[C@H](N)c3ccc(O)cc3)C(=O)N2[C@H]1C(=O)O [Amoxicillin_(sodium)],0.69
10,Nc1nc2c(ncn2COCCO)c(=O)[nH]1 [Acyclovir],0.731
11,Cc1ccsc1C(=CCCN1CCC[C@@H](C(=O)O)C1)c1sccc1C [Tiagabine_(hydrochloride)],1.28
12,Cc1ccc(Nc2nccc(N(C)c3ccc4c(C)n(C)nc4c3)n2)cc1S(N)(=O)=O [Pazopanib],0.785
13,CC(=O)OCC(=O)[C@@]1(O)CC[C@H]2[C@@H]3CCC4=CC(=O)C=C[C@]4(C)[C@H]3[C@@H](O)C[C@@]21C [Prednisolone_acetate],0.605
14,CC1(C)S[C@@H]2[C@H](NC(=O)[C@H](N)c3ccc(O)cc3)C(=O)N2[C@H]1C(=O)O [Amoxicillin_(trihydrate)],0.942
15,CC(C)c1c(C(=O)Nc2ccccc2)c(-c2ccccc2)c(-c2ccc(F)cc2)n1CC[C@@H](O)C[C@@H](O)CC(=O)O [Atorvastatin_(hemicalcium_salt)],0.823
16,CN(C)CCOc1ccc(-c2nc(-c3ccncc3)c(-c3ccc4c(c3)CC/C4=N\O)[nH]2)cc1,0.684
17,CC(C)Nc1cccnc1N1CCN(C(=O)c2cc3cc(NS(C)(=O)=O)ccc3[nH]2)CC1 [Delavirdine_(mesylate)],0.749
18,CN(C)CCc1c[nH]c2ccc(CS(=O)(=O)N3CCCC3)cc12 [Almotriptan_(malate)],0.882
19,CCC(C)C(N)C(=O)NCCN1CCOCC1 (stereo not given) [LM11A-31_(dihydrochloride)],0.844
20,Nc1nc2[nH]cc(CCc3ccc(C(=O)N[C@@H](CCC(=O)O)C(=O)O)cc3)c2c(=O)[nH]1 [Pemetrexed_(disodium_hemipenta_hydrate)],1.03

row,SMILES,synaptosome phagocytic index
1,NC(=O)N1c2ccccc2CC(=O)c2ccccc21 [Oxcarbazepine],0.693
2,CO/N=C(\C(=O)N[C@@H]1C(=O)N2C(C(=O)O)=C(C[N+]3(C)CCCC3)CS[C@H]12)c1csc(N)n1 [Cefepime_(Dihydrochloride_Monohydrate)],0.597
3,CC(=O)OCC(=O)[C@@]1(O)[C@H](C)C[C@H]2[C@@H]3CCC4=CC(=O)C=C[C@]4(C)[C@@]3(F)[C@@H](O)C[C@@]21C [Dexamethasone_acetate],0.776
4,COc1ccccc1OCC(O)COC(N)=O (stereo not given) [Methocarbamol],0.902
5,C[C@H](Cn1cnc2c(N)ncnc21)OCP(=O)(O)O [Tenofovir],0.906
6,C[C@]12CCCN1CC1=NNC(=O)c3cc(F)cc4[nH]c2c1c34 [Pamiparib],0.861
7,Cc1ccc(C(=O)c2cc(O)c(O)c([N+](=O)[O-])c2)cc1 [Tolcapone],0.526
8,Fc1ccc(-c2c3cccc(C(F)(F)F)c3nn2Cc2ccc(F)cc2Cl)cc1,0.581
9,CC(C)NCC(O)COc1cccc2ccccc12 (stereo not given) [Propranolol_(hydrochloride)],1.1
10,CCN1CCCC1CNC(=O)c1cc(S(N)(=O)=O)ccc1OC (stereo not given) [Sulpiride],0.571
11,CC(C(=O)O)c1cccc(C(=O)c2ccccc2)c1 (stereo not given) [Ketoprofen],0.731
12,CN(Cc1cnc2nc(N)nc(N)c2n1)c1ccc(C(=O)N[C@@H](CCC(=O)O)C(=O)O)cc1 [Methotrexate],1.02
13,CC(C(=O)O)c1ccc(-c2ccccc2)c(F)c1 (stereo not given) [Flurbiprofen],0.64
14,CS(=O)(=O)CCNCc1ccc(-c2ccc3ncnc(Nc4ccc(OCc5cccc(F)c5)c(Cl)c4)c3c2)o1 [Lapatinib],0.0755
15,NCc1c[nH]c(=S)n1[C@H]1CCc2c(F)cc(F)cc2C1 [Nepicastat_(hydrochloride)],0.936
16,CC(=O)Nc1nnc(S(N)(=O)=O)s1 [Acetazolamide],1.03
17,CC#Cc1cncc(-c2ccc3c(c2)[C@@]2(N=C(C)C(N)=N2)[C@]2(CC[C@H](OC)CC2)C3)c1 [Lanabecestat],1.03
18,CC1=NN(c2ccccc2)C(=O)C1 [Edaravone],0.555
19,COc1ccc(Cl)cc1C(=O)NCCc1ccc(S(=O)(=O)NC(=O)NC2CCCCC2)cc1 [Glibenclamide],0.608
20,COC(=O)/C=C/c1ccc(O)c(OC)c1 [Ferulic_acid_methyl_ester],0.783
